A selection: hits, their analogues and other compounds. The true share with any hit is near 0.43%.
Rango-impB inh – qHTS Assay for Inhibitors of Rango (Ran-regulated importin-beta cargo) - Importin beta complex formation; Importin subunit beta-1 (Homo sapiens), Q14974; Rango CFP/YFP FRET sensor + importin beta, 45 min; Potency, µM (highest dose often 92.2 µM); 340,000 tested, 0.031% active; calls by dose curve; also: nearly all actives have a fitted effect of over 15% in size
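FRET biosensor (snurportin 1 IBB flanked by EYFP and cerulean), 50 nM, with compound 5 min, then 0.125 microM importin beta in PBS, 1 mM DTT, 0.02% Tween-20, 0.1% BSA. CFP/YFP ratio read after 45 min at room temperature; pre-read flags interference.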
EPAC1 antagonist – qHTS for Antagonist of cAMP-regulated guanine nucleotide exchange factor 3 (EPAC1): primary screen. EPAC1 GEF assay, Rap1b-BODIPY-GDP exchange fluorescence. Potency, µM (series often up to 115 µM), hits mostly inhibitors. 360,000 tested, 0.14% active. AID 720709, 2013; also: nearly all actives have a fitted effect of over 50% in size
Target sequence (O95398 whole entry, looked up): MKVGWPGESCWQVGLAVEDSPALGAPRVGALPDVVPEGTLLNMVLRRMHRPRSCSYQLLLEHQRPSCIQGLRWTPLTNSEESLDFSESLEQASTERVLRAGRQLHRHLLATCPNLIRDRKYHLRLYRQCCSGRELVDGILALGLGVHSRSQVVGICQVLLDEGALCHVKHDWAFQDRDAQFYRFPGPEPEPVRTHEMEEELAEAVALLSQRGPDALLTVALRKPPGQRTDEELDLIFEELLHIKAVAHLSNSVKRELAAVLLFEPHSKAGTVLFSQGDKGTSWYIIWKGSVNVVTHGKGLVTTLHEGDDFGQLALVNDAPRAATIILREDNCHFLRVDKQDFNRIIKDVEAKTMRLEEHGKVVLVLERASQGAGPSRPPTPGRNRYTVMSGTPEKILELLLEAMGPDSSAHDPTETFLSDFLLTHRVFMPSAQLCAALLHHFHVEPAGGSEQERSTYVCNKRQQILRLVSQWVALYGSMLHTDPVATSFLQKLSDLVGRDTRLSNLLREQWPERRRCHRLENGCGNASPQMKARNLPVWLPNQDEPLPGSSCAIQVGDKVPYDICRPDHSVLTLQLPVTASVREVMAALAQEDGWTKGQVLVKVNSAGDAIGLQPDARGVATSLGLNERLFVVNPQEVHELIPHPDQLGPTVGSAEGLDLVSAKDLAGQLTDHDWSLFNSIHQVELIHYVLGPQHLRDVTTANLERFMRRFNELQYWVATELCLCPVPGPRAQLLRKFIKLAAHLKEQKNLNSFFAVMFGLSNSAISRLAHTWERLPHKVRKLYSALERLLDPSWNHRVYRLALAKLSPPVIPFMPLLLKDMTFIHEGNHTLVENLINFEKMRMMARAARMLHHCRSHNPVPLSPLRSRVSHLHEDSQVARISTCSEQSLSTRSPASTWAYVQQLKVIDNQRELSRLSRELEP
EPAC2 antagonist – qHTS for Antagonist of cAMP-regulated guanine nucleotide exchange factor 2 (EPAC2): primary screen; Rap guanine nucleotide exchange factor 4 (Homo sapiens), Q8WZA2; EPAC2 GEF exchange of Rap1B-BODIPY-GDP, fluorescence; Potency, µM (titrated, usually from 114 µM), hits mostly inhibitors; 360,000 tested, 0.18% active; also: nearly all actives have a fitted effect of over 45% in size
Rango dissoc inh – qHTS Assay for Inhibitors of RanGTP induced Rango (Ran-regulated importin-beta cargo) - Importin beta complex dissociation. 340,000 tested, 0.071% active. Biochemical FRET Rango-importin beta, RanGTP-induced dissociation. Snurportin-1 (Homo sapiens) + GTP-binding nuclear protein Ran (Homo sapiens) + Importin …. Potency, µM (doses to about 46.1 µM); calls by dose curve; also: nearly all actives have a fitted effect of over 45% in size
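Quantitative HTS using a FRET biosensor: 0.1 uM Rango, 0.25 uM importin beta, 0.6 uM Ran, 2 mM GTP, 0.2 uM RCC1 final, PBS with DTT, Tween-20 and BSA. Post-read taken 45 min after Ran addition.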
EPAC1 agonist – qHTS for Agonist of cAMP-regulated guanine nucleotide exchange factor 3 (EPAC1): primary screen. AID 720707, 2013. EPAC1 agonist qHTS, biochemical assay; response scale: 100% = response to 6.5 mM cAMP. Potency, µM (top dose mostly 154 µM), most hits filed as activators. 360,000 tested, 0.073% active; also: nearly all actives have a fitted effect of over 60% in size
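Normalized to 6.5 mM cAMP, activity reflects EPAC1-catalysed release of BODIPY-GDP from Rap1B, followed kinetically over 30 min at 480 nm excitation, 540 nm emission. Reaction contained 100 nM EPAC1, 250 nM Rap1B-BODIPY-GDP, 50 uM GDP.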
EPAC2 agonist – qHTS for Agonist of cAMP-regulated guanine nucleotide exchange factor 4 (EPAC2): primary screen; Rap guanine nucleotide exchange factor 4 (Homo sapiens), Q8WZA2; EPAC2 activation, biochemical qHTS; response scale: 100% = 6.5 mM cAMP response; Potency, µM (titrated, usually from 154 µM), actives largely listed as activators; 360,000 tested, 0.079% active; also: nearly all actives have a fitted effect of over 50% in size
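Guanine nucleotide exchange by EPAC2 is measured as reduced fluorescence of BODIPY-GDP once it is released from 250 nM Rap1B. Plates are read kinetically for 30 min at room temperature; results are scaled to 6.5 mM cAMP.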
Each line names hits and unclear results; the compound was inactive in the other large screens. Unless noted, calls follow the shape of the dose curve; as a rule, active = well fitted curve in the direction sought with a large enough effect; inconclusive = small, poorly fitted or top-dose-only effect, or another doubt; inactive = no such curve, though single readings can be large; an effect the other way counts as inactive or inconclusive.

NC(=O)c1cccc(-c2ccnc3c2CC(C(=O)Nc2cccc(Oc4ccccc4)c2)O3)c1 (stereo not given)	EPAC1 antagonist inconclusive (no result: Rango-impB inh, Rango dissoc inh)
Cc1ccc(NC2C(=O)NC(=O)NC2=O)cc1	EPAC1 antagonist 79µM, EPAC2 antagonist inconclusive
COc1cc(C(=O)C(=O)N2CCC(Cc3ccccc3)CC2)cc2ccccc12	none (no result: Rango-impB inh, Rango dissoc inh)
CC(C)NC(=O)C1C(c2ccc(C(F)(F)F)cc2)=Nc2ccccc2N1C(=O)c1cccc2ccccc12 (stereo not given)	none (no result: Rango-impB inh, Rango dissoc inh)
COc1cc(S(=O)(=O)N(Cc2cccs2)CC2CCCO2)ccc1-n1cnnn1 (stereo not given)	none
CCCCC(=O)N(C)c1c(CC)nc2c(OCc3ccc(C(F)(F)F)cc3)cccn12	EPAC2 antagonist 20µM (no result: Rango-impB inh, Rango dissoc inh)
Cc1ccc(S(=O)(=O)Nc2ccccc2C(=O)Nc2nc(-c3ccc(F)cc3)cs2)cc1	EPAC1 antagonist 79µM
COc1cc(/C=C/C(=O)OCC(=O)N2CCCc3ccccc32)ccc1OCC#N	none
Cc1ccc(Oc2ccccc2NC(=O)CSCC(=O)Nc2cc(C)on2)cc1	EPAC1 agonist 112µM
O=C(O)CN1C(=O)/C(=C\c2cccc(OCc3ccccc3F)c2)SC1=S	EPAC1 antagonist inconclusive, EPAC2 antagonist 89µM
COc1ccc(CCNS(=O)(=O)c2cc3c4c(c2)C(C)C(=O)N4CCC3)cc1OC (stereo not given)	Rango dissoc inh 16µM
NC(=S)N=Nc1c(O)n(CC(=O)Nc2ccccc2)c2ccccc12	none
O=C(C(O)c1ccccc1)N1CCN(S(=O)(=O)c2ccc(F)c(F)c2)CC1 (stereo not given)	none (no result: Rango-impB inh, Rango dissoc inh)
Cc1cccc(NC(=O)Cn2c(O)c(N=NC(=O)c3ccccc3O)c3ccccc32)c1	EPAC1 antagonist 56µM
Cc1cc(Br)cn2c(Cc3cccc(F)c3)c(-c3ccc(Cl)cc3)nc12	none (no result: Rango-impB inh, Rango dissoc inh)
COC(=O)[C@@]12C[C@@H](CC(=O)NCc3cccc4ccccc34)C(=O)N(Cc3ccccc3)C1=CCC(C)(C)C2	none (no result: Rango-impB inh, Rango dissoc inh)
COc1ccc(-c2csc(NC(=O)c3ccccc3NS(=O)(=O)c3ccc(F)c(F)c3)n2)cc1	EPAC1 antagonist 50µM, EPAC2 antagonist 16µM
Cc1cc(OC(=O)c2c(C)cc(OC(=O)c3c(C)cc(O)cc3O)cc2O)cc(O)c1C(=O)O	EPAC1 antagonist 56µM
COc1cccc(/C(O)=C/c2nc3ccc(C(=O)NCCc4ccc(Cl)cc4)cc3[nH]c2=O)c1	Rango-impB inh inconclusive, Rango dissoc inh inconclusive, EPAC1 agonist inconclusive, EPAC2 agonist 112µM
Cc1nc(N)sc1-c1csc(Nc2ncccn2)n1	Rango-impB inh inconclusive, EPAC2 antagonist 71µM, EPAC2 agonist inconclusive
Cc1ccc(C)c(S(=O)(=O)Nc2ccc(C(=O)NCC(c3ccco3)N3CCCCC3)cc2)c1 (stereo not given)	none
O=C(Nc1cc(S(=O)(=O)N2CCCCC2)ccc1Cl)c1ccccc1NS(=O)(=O)c1ccc(F)cc1	EPAC1 antagonist 50µM
COC(=O)c1ccc2nc(Nc3nc4ccc(F)cc4s3)sc2c1	Rango-impB inh inconclusive, Rango dissoc inh 13µM
CCNc1nn2ccccc2c1/C=C(\C#N)C(=O)OCC	Rango-impB inh inconclusive, Rango dissoc inh 10µM
COc1cc(/C=C/C(=O)OCC(=O)N2CCCc3ccccc32)ccc1O	Rango-impB inh inconclusive, Rango dissoc inh 15µM
CCOc1cc(/C=C2\C(=N)N3N=C(S(C)(=O)=O)SC3=NC2=O)ccc1OCCOc1cccc(OC)c1	EPAC1 antagonist 50µM
O=C(Nc1ccc2ccccc2c1)C(c1ccccc1)n1c(=O)c(-c2cc3ccccc3[nH]2)nc2ccccc21 (stereo not given)	none (no result: Rango-impB inh, Rango dissoc inh)
CC(=O)Oc1ccccc1Cn1c(C)c(C(=O)NCc2cccc(Cl)c2)sc1=O	none (no result: Rango-impB inh, Rango dissoc inh)
CCOc1ccc(S(=O)(=O)Nc2cc(SCC(=O)O)c(O)c3ccccc23)cc1	EPAC1 antagonist 89µM
Cc1ccccc1NC1c2ccccc2C(=O)N1Cc1ccco1 (stereo not given)	EPAC2 antagonist 32µM
Cc1cnc(-c2nc3ccccc3n2C(C)C(=O)Nc2c(C)cccc2C)cn1 (stereo not given)	none (no result: Rango-impB inh, Rango dissoc inh)
CS(=O)(=O)c1ccc(C(=O)OCc2nnc(-c3ccccc3)o2)cc1[N+](=O)[O-]	EPAC1 antagonist 89µM
Cc1cc(=O)oc2c(CN3CCCC3)c(O)c(Cl)cc12	Rango-impB inh inconclusive, Rango dissoc inh 15µM
O=C(O)CSc1cc(NS(=O)(=O)c2cccc([N+](=O)[O-])c2)c2ccccc2c1O	EPAC1 antagonist inconclusive, EPAC2 antagonist inconclusive, EPAC2 agonist 112µM
O=C(O)CN1C(=O)/C(=C\c2cccc(OCc3ccc(F)cc3)c2)SC1=S	EPAC2 antagonist inconclusive
O=C(C1=NN(c2ccccc2)C2C(=O)N(c3cccc(Cl)c3)C(=O)C12)c1ccccc1 (stereo not given)	Rango-impB inh inconclusive, EPAC1 antagonist 50µM, Rango dissoc inh inconclusive
C#CCNC(=O)C[C@@H]1C[C@@]2(C(=O)OC)CCCCC=C2N(Cc2ccc(Cl)cc2Cl)C1=O	none (no result: Rango-impB inh, Rango dissoc inh)
CSCCC(C(=O)O)N1C(=O)c2ccc(C(=O)O)cc2C1=O (stereo not given)	EPAC2 agonist 10µM
Oc1ccc(Br)cc1/C=N/n1c(C2CCCCC2)n[nH]c1=S	Rango-impB inh inconclusive, Rango dissoc inh 15µM
COC(=O)C[C@H]1CC[C@@H](NC(=O)c2ccncc2)[C@@H](CO)O1	none (no result: Rango-impB inh, Rango dissoc inh)
Clc1cccc(CNc2ccn3nc(-c4cccc(OCc5ccccc5)c4)cc3n2)c1	none (no result: Rango-impB inh, Rango dissoc inh)
Cc1ccc(C)c(S(=O)(=O)Nc2cc(SCC(=O)O)c(O)c3ccccc23)c1	EPAC1 antagonist inconclusive
